From PubChem BioAssay (NCATS) come the findings set out here.

Inconclusive results are not listed. Activity calls are given as the source filed them. Unless noted, calls follow the shape of the dose curve; as a rule, active = well fitted curve in either direction with a large enough effect (not every such curve was filed as active); inconclusive = small, poorly fitted or top-dose-only effect, or another doubt; inactive = flat fitted curve, though single readings scatter.

Assay [1] has as its target Lysosomal acid glucosylceramidase (Homo sapiens) (UniProt P04062). Description: Glucocerebrosidase-p2 (AID 348; in the data active = potency below about 10 µM; also: potency is read from the fitted curve at half-maximal effect). The note with it: purified GBA, blue fluorogenic substrate, 40 min. Summed up:
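Compounds titrated from 0.6 nM upwards against 0.2 nM enzyme in pH 5.9 citric acid/KH2PO4, taurocholate, tween-20; blue fluorogenic substrate 80 uM, 40 min room temperature, stopped and read Ex 365/Em 440 for AC50.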

Assay [2] is described as follows: AP1 Signaling Pathway (AID 357).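 Also: ME-180 reporter cells stimulated with EGF at its EC50 level; % is scaled to controls: 0 for no effect and ±100 for the full control effect.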 The note with it: ME-180 AP-1-bla reporter, EGF-induced, beta-lactamase ratio, 5 h; at 7.69 µM (top of the series) unless noted. Summed up:
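AP-1-bla ME-180 cells, Opti-MEM + 0.5% dialyzed FBS, plated overnight 37 °C. Cpd titration + EC50 EGF, 5 h 37 °C. CCF4 2.5 h RT; ex 405, em 460/530 ratio → %activity, AC50.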

For assay [3], the target named is Cytochrome P450 1A2 (Homo sapiens) (UniProt P05177). Nature of the assay: p450-cyp1a2 (AID 410; calls by dose curve; also: potency is read from the fitted curve at half-maximal effect). The note with it: recombinant CYP1A2, luciferin-ME demethylation, luminescence; series mostly up to 57 µM. Summed up: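 20nM CYP1A2 with 100uM Luciferin-ME (at Km) in 100mM KPO4; compound preincubated 10 min, NADPH regeneration added, 60 min at room temperature. Luciferin quantified by luminescence after detection reagent; normalized to 57 uM furafylline.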
Chain of Cytochrome P450 1A2 (Homo sapiens) (P05177 whole entry, looked up): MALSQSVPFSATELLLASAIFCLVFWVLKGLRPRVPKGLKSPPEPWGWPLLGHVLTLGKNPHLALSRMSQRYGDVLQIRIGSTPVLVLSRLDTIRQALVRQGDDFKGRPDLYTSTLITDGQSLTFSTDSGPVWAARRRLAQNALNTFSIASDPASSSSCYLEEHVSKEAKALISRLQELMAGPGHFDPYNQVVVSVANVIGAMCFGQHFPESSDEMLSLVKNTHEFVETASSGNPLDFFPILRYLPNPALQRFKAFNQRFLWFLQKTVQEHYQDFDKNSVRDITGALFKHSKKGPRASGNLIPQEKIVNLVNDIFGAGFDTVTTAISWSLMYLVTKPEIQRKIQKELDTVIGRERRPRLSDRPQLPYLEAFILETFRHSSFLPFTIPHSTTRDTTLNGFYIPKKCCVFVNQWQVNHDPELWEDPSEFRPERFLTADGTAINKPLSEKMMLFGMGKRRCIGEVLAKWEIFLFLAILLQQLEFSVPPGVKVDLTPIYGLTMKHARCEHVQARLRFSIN

Assay [4] is described as follows: NFAT Signaling Pathway (AID 444).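 Also: carbachol stimulus at about its EC50 of 1 µM final; % is scaled to controls: 0 for no effect and ±100 for the full control effect.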 The note with it: Jurkat NFAT-bla M1, carbachol, beta-lactamase ratio, 5 h; at 7.69 µM (top of the series) unless noted. Summed up: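 Read-out: CCF4 FRET ratio (460 nm/530 nm) after 1 h RT dye loading, used for %activity and AC50 from titration series. Cells: Jurkat NFAT-β-lactamase/M1 line, treated with compound plus 1 uM carbachol for 5 h, 37 °C.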

A short description of assay [5]: Stat Signaling Pathway (AID 446).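 Also: ME-180 cervical cancer cells given 40 pM IL-6 alongside compound; SIE-controlled beta-lactamase reporter measured as 460/530 nm FRET emission ratio; % is scaled to controls: 0 for no effect and ±100 for the full control effect.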 The note with it: ME-180 SIE beta-lactamase reporter, IL-6 stimulated, 5 h; at 7.69 µM (top of the series) unless noted. Summed up:
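Screening format detects activators and inhibitors alike: ME-180 SIE-bla cells stimulated at 40 pM IL-6 for 5 hrs with compound, then dual-emission beta-lactamase read at 405 nm excitation.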

Assay [6] has as its target Glucocorticoid receptor (Homo sapiens) (UniProt P04150). Nature of the assay: GR-GFP Redistribution (AID 450;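 active = compounds whose dose series gives a full or clear partial fitted curve of increased nuclear translocation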; also: potency is read from the fitted curve at half-maximal effect). The conditions noted are these: U2OS GR-GFP nuclear translocation, laser cytometry, 2 h.
Assay [7] has the same target. Nature of the assay: GR-EFC Redistribution (AID 451; calls by dose curve; also: potency is read from the fitted curve at half-maximal effect). The conditions noted are these: CHO-K1 GR-EFC translocation, beta-gal luminescence, 2 h. The method, boiled down:
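Translocation of GR-ED fusion to nuclear EA restores b-gal, read by luminescence after 1 h room-temperature detection. Engineered CHO-K1 biosensor cells, 1,000/well, exposed 2 h at 37 C to titrations up to 46 uM final.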

For assay [8], the target named is Mitogen-activated protein kinase 10 (Mus musculus) (UniProt Q61831). Description: JNK3 AlphaScreen Assay (AID 530).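 Also: kinase came from lysate of stimulated human HepG2 cells; signal reports phosphorylation of biotinylated GST-cJun 1-79 at Ser73 with 10 µM ATP; % is scaled to controls: 0 for no effect and ±100 for the full control effect.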 The note with it: JNK3 lysate, c-Jun phosphorylation; series mostly up to 57.1 µM. The method, boiled down: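 Compound titrations were preincubated 15 minutes at room temperature with substrate, antibody and pre-activated JNK3-containing HepG2 lysate. Reactions were started with 10 uM ATP and stopped with EDTA-containing bead buffer for AlphaScreen detection.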
A general note: Alpha assays give light when donor and acceptor beads are brought close together.

Assay [9] concerns the target 3',5'-cyclic-AMP phosphodiesterase 4B (Homo sapiens) (UniProt Q07343). Description: qHTS Assay for Inhibitors of PDE-IV (AID 607; active = well fitted activation curve with a large enough effect in the main read-out, with a control signal flat, not every such curve was filed as active; also: % of control where 0% means no effect). The conditions noted are these: HEK293 ACTOne CNG channel cells, membrane potential fluorescence; series mostly up to 22.9 µM. Summed up:
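The readout is membrane depolarisation from a cAMP-sensing CNG channel, detected with a potential dye at ex 535/em 590. Cells were HEK293-derived (endogenous PDE-IV) at 1000 cells/well, titrated up to 22.9 uM final.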
(In general: In qHTS, concentration-response curves come from the screen itself.)

The target in assay [10] is Cytochrome P450 3A4 (Homo sapiens) (UniProt P08684). Description: qHTS Assay for Inhibitors and Substrates of Cytochrome P450 3A4 (AID 884; active = well fitted curve in the direction sought with a large enough effect; an effect the other way counts as inactive or inconclusive; also: potency is read from the fitted curve at half-maximal effect; nearly all actives have a fitted effect of over 50% in size). The note with it: recombinant CYP3A4, Luciferin-PPXE luminescence; series mostly up to 57.1 µM. Summed up: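 20 nM human CYP3A4 with 25 uM Luciferin-PPXE (at KM) in 200 mM KPO4, preincubated 10 min with compound; NADPH regeneration started a 60 min RT reaction. Luciferin detected by luminescence, normalized to 57 uM ketoconazole as full inhibition.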
Chain of Cytochrome P450 3A4 (Homo sapiens) (P08684 whole entry, looked up): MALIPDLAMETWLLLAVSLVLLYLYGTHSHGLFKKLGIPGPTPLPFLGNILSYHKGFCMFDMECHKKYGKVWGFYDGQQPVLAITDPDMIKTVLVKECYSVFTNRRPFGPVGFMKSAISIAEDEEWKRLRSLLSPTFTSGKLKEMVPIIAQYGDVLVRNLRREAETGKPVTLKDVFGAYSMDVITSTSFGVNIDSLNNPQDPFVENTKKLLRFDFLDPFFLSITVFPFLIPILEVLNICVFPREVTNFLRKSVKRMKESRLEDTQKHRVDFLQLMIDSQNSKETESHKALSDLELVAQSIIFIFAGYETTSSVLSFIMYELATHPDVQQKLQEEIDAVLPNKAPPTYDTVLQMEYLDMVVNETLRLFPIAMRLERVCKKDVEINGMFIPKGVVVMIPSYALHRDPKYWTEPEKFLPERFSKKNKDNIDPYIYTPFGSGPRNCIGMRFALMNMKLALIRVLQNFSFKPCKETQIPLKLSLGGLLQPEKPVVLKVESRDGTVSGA

Assay [11] shares this target. Nature of the assay: qHTS Assay for Activators of Cytochrome P450 3A4 (AID 885; active = well fitted curve in the direction sought with a large enough effect; an effect the other way counts as inactive or inconclusive; also: nearly all actives have a fitted effect of over 65% in size). The conditions noted are these: recombinant CYP3A4, Luciferin-PPXE luminescence, 60 min; series mostly up to 57.1 µM. Summed up:
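Steps: enzyme/substrate mix dispensed; compound added, 10 min RT; NADPH regeneration solution added, 60 min RT; luciferin detection buffer stops reaction; 20 min later luminescence measured.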

The nature of assay [12]: Primary qHTS for small molecule stabilizers of the endoplasmic reticulum resident proteome: Secreted ER Calcium Modulated Protein (SERCaMP) assay (AID 1508630; active = well fitted curve in the direction sought with a large enough effect; an effect the other way counts as inactive or inconclusive; also: % is scaled to controls: 0 for no effect and ±100 for the full control effect). The note with it: SH-SY5Y GLuc-SERCaMP (Gaussia luciferase released on ER calcium loss) secretion, thapsigargin, luminescence; series mostly up to 38.4 µM. The method, boiled down:
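GLuc-SERCaMP-expressing SH-SY5Y cells, pretreated 16 h with compound, are challenged with thapsigargin to empty ER calcium stores; after 4 h, coelenterazine is added directly to the medium and luminescence is imaged.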

Assay [13] has as its target Cytochrome P450 2C19 (Homo sapiens) (UniProt P33261). Description: qHTS Assay for Inhibitors and Substrates of Cytochrome P450 2C19 (AID 899; active = well fitted curve in the direction sought with a large enough effect; an effect the other way counts as inactive or inconclusive; also: % is scaled to controls: 0 for no effect and ±100 for the full control effect; nearly all actives have a fitted effect of over 60% in size). The conditions noted are these: recombinant CYP2C19, luciferin-H EGE luminescence; series mostly up to 57.1 µM. The method, boiled down:
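5nM enzyme + 10uM Luciferin-H EGE (=KM), 50mM KPO4; cpd pin-transferred, 10 min 37C; NADPH regen, 60 min 37C; stopped w/ luciferin detection reagent, 20 min; luminescence. Normalized to 57uM ketoconazole (AC100).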

Assay [14] is described as follows: qHTS Assay for Identification of Small Molecule Agonists for Hypoxia Response Element Signaling Pathway (AID 914; active = well fitted activation curve with a large enough effect in the signal ratio, with a control signal flat, not every such curve was filed as active; the % refers to the signal ratio; also: % of control where 0% means no effect). The note with it: ME-180 (cervical carcinoma) HRE-bla reporter, beta-lactamase ratio, CoCl2, 17 h; activation: hits give high values. The method, boiled down: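 qHTS titration; ME-180 HRE-bla cells; EC50 CoCl2 co-treatment, 17 h at 37 degrees Celsius; CCF4 dye, ex 405nm, em 460nm and 530nm; %Activity from ratio; AC50.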

Chain of Glucocorticoid receptor (Homo sapiens) (P04150 whole entry, looked up): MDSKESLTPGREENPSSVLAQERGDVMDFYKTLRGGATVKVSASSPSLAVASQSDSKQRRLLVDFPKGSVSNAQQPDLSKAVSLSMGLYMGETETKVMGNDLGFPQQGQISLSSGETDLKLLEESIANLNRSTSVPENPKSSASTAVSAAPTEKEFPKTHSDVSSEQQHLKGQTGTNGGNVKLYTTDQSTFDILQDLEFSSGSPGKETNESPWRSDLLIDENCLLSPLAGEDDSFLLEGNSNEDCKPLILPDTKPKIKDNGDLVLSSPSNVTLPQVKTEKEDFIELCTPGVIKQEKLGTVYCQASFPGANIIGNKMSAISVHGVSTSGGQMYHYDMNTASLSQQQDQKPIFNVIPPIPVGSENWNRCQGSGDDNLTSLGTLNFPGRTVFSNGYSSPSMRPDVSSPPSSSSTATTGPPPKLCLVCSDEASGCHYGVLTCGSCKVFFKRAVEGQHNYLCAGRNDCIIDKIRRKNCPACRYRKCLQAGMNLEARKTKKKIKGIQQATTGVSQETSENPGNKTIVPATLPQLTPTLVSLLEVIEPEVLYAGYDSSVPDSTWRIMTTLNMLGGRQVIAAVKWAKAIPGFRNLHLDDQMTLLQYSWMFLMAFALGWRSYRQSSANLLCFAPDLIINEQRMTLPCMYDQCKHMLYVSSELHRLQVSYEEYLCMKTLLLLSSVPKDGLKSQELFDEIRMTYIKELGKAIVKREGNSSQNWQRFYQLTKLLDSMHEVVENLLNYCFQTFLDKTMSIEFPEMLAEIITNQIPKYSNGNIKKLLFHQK
Chain of Lysosomal acid glucosylceramidase (Homo sapiens) (P04062 whole entry, looked up): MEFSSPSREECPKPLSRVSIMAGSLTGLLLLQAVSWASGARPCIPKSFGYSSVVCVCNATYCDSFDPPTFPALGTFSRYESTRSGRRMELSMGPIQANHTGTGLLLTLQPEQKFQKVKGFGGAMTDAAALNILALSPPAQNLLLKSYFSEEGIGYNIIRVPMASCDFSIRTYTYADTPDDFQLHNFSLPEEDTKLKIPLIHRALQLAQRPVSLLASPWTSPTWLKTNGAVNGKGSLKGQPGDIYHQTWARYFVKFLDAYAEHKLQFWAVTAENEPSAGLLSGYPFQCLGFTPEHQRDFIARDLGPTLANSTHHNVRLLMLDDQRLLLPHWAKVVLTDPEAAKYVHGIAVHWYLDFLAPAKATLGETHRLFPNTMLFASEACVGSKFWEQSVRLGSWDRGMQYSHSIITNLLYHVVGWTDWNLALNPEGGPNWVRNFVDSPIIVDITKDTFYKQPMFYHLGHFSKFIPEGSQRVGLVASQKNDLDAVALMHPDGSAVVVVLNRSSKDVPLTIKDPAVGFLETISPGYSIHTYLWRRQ
Chain of 3',5'-cyclic-AMP phosphodiesterase 4B (Homo sapiens) (Q07343 whole entry, looked up): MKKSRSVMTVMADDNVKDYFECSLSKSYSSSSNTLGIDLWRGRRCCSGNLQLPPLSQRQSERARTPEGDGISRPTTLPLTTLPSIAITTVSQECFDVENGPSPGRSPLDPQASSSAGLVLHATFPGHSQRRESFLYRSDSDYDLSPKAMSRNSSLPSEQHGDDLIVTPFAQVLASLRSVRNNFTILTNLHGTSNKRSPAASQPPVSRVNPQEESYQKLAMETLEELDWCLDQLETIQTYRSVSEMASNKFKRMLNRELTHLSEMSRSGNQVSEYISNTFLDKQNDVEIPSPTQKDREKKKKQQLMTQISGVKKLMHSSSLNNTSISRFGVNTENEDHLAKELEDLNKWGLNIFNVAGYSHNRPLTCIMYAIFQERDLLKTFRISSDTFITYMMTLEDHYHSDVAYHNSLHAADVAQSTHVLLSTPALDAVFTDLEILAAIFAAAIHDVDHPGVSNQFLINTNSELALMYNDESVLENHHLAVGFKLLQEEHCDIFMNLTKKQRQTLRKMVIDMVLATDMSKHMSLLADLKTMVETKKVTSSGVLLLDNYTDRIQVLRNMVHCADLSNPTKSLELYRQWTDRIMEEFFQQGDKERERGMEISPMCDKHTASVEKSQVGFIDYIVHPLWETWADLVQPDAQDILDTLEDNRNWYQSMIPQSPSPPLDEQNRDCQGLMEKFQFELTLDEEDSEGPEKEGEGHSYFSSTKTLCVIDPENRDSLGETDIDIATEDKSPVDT
Chain of Cytochrome P450 2C19 (Homo sapiens) (P33261 whole entry, looked up): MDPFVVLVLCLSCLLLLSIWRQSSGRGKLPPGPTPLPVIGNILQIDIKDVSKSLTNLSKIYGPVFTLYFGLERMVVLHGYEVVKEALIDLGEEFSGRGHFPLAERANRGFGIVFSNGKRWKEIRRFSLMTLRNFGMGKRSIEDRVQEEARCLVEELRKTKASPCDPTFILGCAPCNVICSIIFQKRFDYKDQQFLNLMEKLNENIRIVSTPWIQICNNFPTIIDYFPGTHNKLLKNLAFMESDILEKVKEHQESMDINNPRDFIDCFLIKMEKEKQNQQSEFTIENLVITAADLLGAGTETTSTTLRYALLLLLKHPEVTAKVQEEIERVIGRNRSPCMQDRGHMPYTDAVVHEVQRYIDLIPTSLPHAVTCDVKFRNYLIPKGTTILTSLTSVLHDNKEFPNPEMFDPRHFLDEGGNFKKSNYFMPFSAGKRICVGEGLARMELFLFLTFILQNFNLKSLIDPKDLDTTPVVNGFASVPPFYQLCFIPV

Take `Cc1nc2cnc(Nc3ccccc3)nc2n(Cc2cccs2)c1=O`: the Potency in assay [1] was > 11.4 µM (inactive); in [3], 1.58 µM (active); in assay [6] it was > 9.22 µM (inactive); in [7] it was > 46 µM (inactive); in assay [10] it was 7.94 µM (active). Besides, the figures for the activity change, negative = inhibition in [2] and in assay [4] were 6.83% (inactive) and 31.1% (inactive), respectively. The activity, negative = inhibition in assay [5] was 10.1% (inactive). Moreover, the Potency entry in [8], in assay [9] and in assay [11] was “inactive” throughout. Further, the result in [12] was inactive.

In the case of `N#CCCn1c(=O)cnc2cnc(OCc3ccccc3)nc21`, the Potency in [1] was > 11.4 µM (inactive); in assay [3], 12.6 µM (active); in assay [6] it was > 9.22 µM (inactive); in assay [7] it was > 46 µM (inactive). Besides, the activity change, negative = inhibition in [2] is -4.07% (inactive); in assay [4], 0.323% (inactive). Besides, the activity, negative = inhibition in [5] was -5.03% (inactive). Besides, the Potency result in [8], in assay [9] and in assay [13] was “inactive” throughout. Besides, the outcome in assay [12] was inactive.

Take `O=c1c(-c2cccc(F)c2)nc2cncnc2n1C1CC1`: the Potency in assay [1] is > 11.4 µM (inactive); in assay [3], 1.58 µM (active); in assay [6] it was > 9.22 µM (inactive); in assay [7] it was > 46 µM (inactive). The activity change, negative = inhibition in assay [2] was -9.05% (inactive); in [4], -1.62% (inactive). Moreover, the activity, negative = inhibition in assay [5] was 1.43% (inactive). Moreover, the Potency result in assay [8], in assay [9] and in assay [11] was “inactive” in each case. Moreover, the outcome in assay [12] was inactive.

`COCCn1c(=O)c(-c2ccc(F)cc2)nc2cncnc21`: the Potency in assay [1] was > 11.4 µM (inactive); in assay [3], 0.501 µM (active); in [6], > 9.22 µM (inactive); in assay [7], > 46 µM (inactive). Further, the activity change, negative = inhibition in assay [2] is -7.99% (inactive); in assay [4], 1.81% (inactive). The activity, negative = inhibition in [5] is 2.35% (inactive). The Potency entry in [8], in assay [9] and in assay [11] was “inactive” throughout. In addition, the activation in assay [14] is 3.14% (inactive). The result in assay [12] was inactive.

For the molecule `Cc1nc2cnc(Oc3ccccc3)nc2n(-c2ccccc2)c1=O`, the Potency in assay [1] is > 11.4 µM (inactive); in [3] it was 10 µM (active); in [6], > 9.22 µM (inactive); in assay [7], > 46 µM (inactive). For the same molecule, the activity change, negative = inhibition in assay [2] was -7.96% (inactive); in assay [4], 9.01% (inactive). Also, in assay [5], the activity, negative = inhibition is -3.48% (inactive). For the same molecule, the Potency entry in assay [8], in assay [9] and in assay [11] was “inactive” each time. Besides, in assay [12], the result was inactive.

With `Cc1nc2cnc(Oc3ccccc3)nc2n(CCC#N)c1=O`, the Potency was > 11.4 µM (inactive) in [1], 20 µM (active) in assay [3], > 9.22 µM (inactive) in assay [6] and > 46 µM (inactive) in [7]. For the same molecule, the activity change, negative = inhibition in assay [2] is -21.9% (inactive); in assay [4], -8.6% (inactive). The activity, negative = inhibition in [5] is -6.56% (inactive). The Potency entry in [8], in assay [9] and in assay [11] was “inactive” throughout. The result in [12] was inactive.

Take `COc1ccc(-n2c(=O)c(-c3ccc(Cl)cc3)nc3cncnc32)cc1`: the Potency was > 11.4 µM (inactive) in assay [1], 5.01 µM (active) in assay [3], > 9.22 µM (inactive) in assay [6] and > 46 µM (inactive) in assay [7]. The activity change, negative = inhibition in [2] was -19.6% (inactive); in [4], -2.56% (inactive). In addition, the activity, negative = inhibition in [5] was -6.47% (inactive). Also, the Potency entry in [8] and in [11] was “inactive” in each case. Besides, the outcome in assay [12] was inactive.
